# A selection: hits, their analogues and other compounds. The true share with any hit is near 19%.
# KB-3-1 tox – kills parental KB-3-1 adenocarcinoma cells | KB-3-1 viability, CellTiter-Glo ATP luminescence, 72 h | Potency, µM (titrated, usually from 46.1 µM), usual class: cytotoxic | actives 1.4% (n = 400,000) | AID 1347075; note: nearly all actives have a fitted effect of over 60% in size
#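 Using CellTiter-Glo luminescence, growth of non-resistant KB-3-1 adenocarcinoma cells is assessed 72 h after pin-tool compound addition at 37 °C. Normalized responses across the concentration series yield fitted curves.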
# HT1080 IDH1KD tx – toxicity to HT-1080 IDH1 knockdown cells (counter line) | HT-1080 IDH1 knockdown viability, ATP luminescence, 48 h | Potency, µM (top dose mostly 46.1 µM), for the others: at the highest dose activity, negative = toxicity, hits mostly cytotoxic | actives 2% (n = 360,000) | AID 686971;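 note: 0% = DMSO wells and -100% = cell-free medium wells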
#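 % activity derives from luminescence (CellTiter-Glo), normalised to DMSO and no-cell wells. HT-1080-IDH1KD cells, 750/well, had 48 h compound exposure at 37 °C.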
# TDP1 cell CPT – DT40-hTDP1 cell growth loss with CPT. Potency, µM (top dose mostly 46.2 µM), for inactives: top-dose activity change, negative = growth inhibition, usual class: inhibitors. chicken DT40 Tdp1-/-;hTDP1 cells + 20 nM CPT, ATP luminescence, 48 h. actives 12% (n = 420,000); note: nearly all actives have a fitted effect of over 55% in size
#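 Cell growth measured by CellTiter-Glo luminescence after a minimum 48 h, 37 C compound exposure with 20 nM CPT in Tdp1-knockout DT40 cells stably expressing hTDP1, seeded 400/well; qHTS titration format.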
# TDP1 cell noCPT – qHTS for Inhibitors of human tyrosyl-DNA phosphodiesterase 1 (TDP1): qHTS in cells in absence of CPT. AID 686978, 2013. Potency, µM (highest dose often 46.2 µM), for inactives: top-dose activity change, negative = growth inhibition, most hits filed as inhibitors. actives 15% (n = 420,000). DT40 Tdp1-/- hTDP1 cells, no CPT, ATP luminescence, 48 h; note: nearly all actives have a fitted effect of over 55% in size
#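 Growth of hTDP1-complemented DT40 Tdp1-knockout cells is measured by ATP luminescence after at least 48 hr compound exposure at 37 °C, with DMSO substituting for the 20 nM CPT used in the parallel screen.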
# HT1080NT lethal – kills 2HG-producing HT-1080-NT fibrosarcoma cells; HT-1080-NT fibrosarcoma viability, CellTiter-Glo ATP luminescence, 48 h; Potency, µM (highest dose often 46.1 µM), without a hit: top-dose activity, negative = less viability, actives largely listed as cytotoxic; actives 1.6% (n = 360,000);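 note: NT is the 2HG producing partner of a matched IDH1 knockdown line; 0% = DMSO-treated cells and -100% = media-only wells without cells; nearly all actives have a fitted effect of over 55% in size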
#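 HT-1080-NT; 750 cells/well; 5% FBS RPMI; 48 h compound, 37 degrees C; CellTiter-Glo luminescence; curve fitting and curve-class assignment.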
# KB-V1 MDR tox – kills drug-selected multidrug resistant KB-V1 cells; actives 3.4% (n = 400,000); AID 1347076; KB-V1 MDR cells viability, CellTiter-Glo, 72 h; Potency, µM (top dose mostly 46.1 µM), hits mostly cytotoxic; note: nearly all actives have a fitted effect of over 60% in size
#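 KB-V1 cells (P-gp-expressing MDR subline of KB-3-1) in phenol-red-free DMEM with 10% FBS were exposed to library compounds over a concentration series for 72 h at 37 degrees C. Viability read by CellTiter-Glo luminescence; concentration-effect curves fitted after normalization.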
# Numbers without * were called inactive; i = inactive; ? = inconclusive; nt = not tested or not shown; [ ] = dose if it differs, or a comment. Calls come from the whole dose curve; as a rule, active = well fitted curve in the direction sought with a large enough effect; inconclusive = small, poorly fitted or top-dose-only effect, or another doubt; inactive = no such curve, though single readings can be large; an effect the other way counts as inactive or inconclusive. Unless noted, % is set by controls: 0 for no effect and ±100 for the full control effect; potency is the fitted concentration of half-maximal effect.
SMILES,KB-3-1 tox,HT1080 IDH1KD tx,TDP1 cell CPT,TDP1 cell noCPT,HT1080NT lethal,KB-V1 MDR tox
COc1ccccc1CCn1c(=O)c(C)nc2cncnc21,nt,nt,1.9%,?,nt,nt
COc1cc2c(cc1OC)C(C)N(CC(=O)Nc1ccc(C)c(S(=O)(=O)N3CCOCC3)c1)CC2 (stereo unspecified),i,?,?,16.4µM*,16.4µM*,i
COc1ccc(C(=O)NCc2ccc3c(c2)OCO3)cc1S(=O)(=O)NCc1ccc(Cl)cc1,i,-11.4%,3.9%,?,-3.5%,i
C[C@@H]1CCCCO[C@@H](CN(C)S(=O)(=O)c2cccs2)[C@@H](C)CN([C@H](C)CO)C(=O)c2cc(NS(=O)(=O)c3ccccc3)ccc2O1,i,-13.9%,16.4µM*,8.2µM*,-22.5%,i
O=C(Nc1ccc(C(=O)OCc2cc(=O)n3nc(C4CC4)sc3n2)cc1)c1ccccc1,i,nt,-18.8%,-20.8%,nt,i
C(=N\Nc1nc(N2CCCC2)nc(N2CCCC2)n1)/c1ccccc1OCc1ccccc1,i,-7.8%,?,?,-8.6%,i
COc1cccc(C(C)NC(=O)Nc2cc(Cl)ccc2OC)c1 (stereo unspecified),i,?,0.1%,?,?,i
COc1cccc(NC(=O)CCc2nnc3n(Cc4ccccc4Cl)c(=O)c4ccccc4n23)c1,nt,nt,16.4µM*,?,nt,nt
COc1cc(C)c(Cl)cc1S(=O)(=O)n1cnc(C)c1,i,0.0%,-7.2%,-12.8%,8.0%,i
COCCNC(=O)C1(C)CCN(Cc2csc(-c3ccc(Cl)cc3)n2)C1 (stereo unspecified),i,3.3%,?,?,-11.6%,?
CN(C(=O)c1ccc(C#N)cc1)c1nnc(-c2cnccn2)s1,i,18.3%,7.0%,13.4%,16.4%,i
CCc1ccc(S(=O)(=O)c2nnn3c2nc(Nc2ccc(C)c(Cl)c2)c2sccc23)cc1,i,nt,?,-16.9%,nt,i
Cc1cc(C)c2nc(C)cc(N/N=C/c3ccc(O)cc3)c2c1,?,5.8µM*,3.26µM*,3.26µM*,5.17µM*,?
CCSc1ncc(Cl)c(C(=O)Nc2c(C(=O)Nc3cccc(C)c3)oc3ccccc23)n1,nt,nt,-16.7%,2.6%,nt,nt
COc1cc(NC(=O)c2cccc(Cl)c2)c(OC)cc1NC(=O)CN1CCOCC1,i,-14.3%,?,?,-8.1%,i
COC(=O)c1ccccc1NC(=O)CSc1nnc(-c2cccnc2)n1C,i,-2.4%,-4.0%,-17.3%,-0.7%,i
COc1ccc(O)c(/C=N/Nc2nc(C)cc(-c3ccccc3)n2)c1,i,?,?,?,?,?
Cc1ccc(O)c(CN(C)Cc2cc(C)ccc2O)c1,?,-5.5%,?,?,1.7%,20.6µM*
Cc1ccc(-c2nnc(N3CCN(C(=O)COc4cccc(C)c4)CC3)c3ccccc23)cc1,?,-20.3%,?,?,-0.9%,?
Cc1cc(C)c(S(=O)(=O)NCC23C=CC(O2)C2C(=O)N(c4ccccc4)C(=O)C23)c(C)c1 (stereo unspecified),i,-0.8%,?,?,-0.4%,i
COc1ccc(Br)cc1/C=N/NC(=O)c1cc(OC)c(OC)c(OC)c1,i,16.4µM*,?,?,?,i
OCCNc1nc(N2CCCCC2)nc2ccccc12,i,2.4%,-5.0%,-13.7%,3.3%,i
Cc1c(C(=O)N2CCN(c3ccccc3F)CC2)sc2ncn(CC(=O)N3CCOCC3)c(=O)c12,i,8.0%,-2.8%,-28.0%,0.9%,i
CC(=O)/C(=C/Nc1ccc(Oc2ccccc2)cc1)c1ccccc1,i,1.3%,?,18.4µM*,-1.4%,?
C/C(=N/Nc1nc(C)c(C)s1)c1cccc([N+](=O)[O-])c1,i,-2.8%,14.6µM*,23.1µM*,-2.1%,i
SMILES,KB-3-1 tox,HT1080 IDH1KD tx,TDP1 cell CPT,TDP1 cell noCPT,HT1080NT lethal,KB-V1 MDR tox
O=C1[C@H](Cc2ccccc2)NCC=CC[C@H](c2ccc(Cl)cc2)N1Cc1ccccc1,i,-22.3%,?,?,-17.5%,?
CCOC(=O)c1cc(-c2ccc(OC)cc2)n(CCC(=O)NC2CCCCC2)c1C,nt,nt,20.6µM*,16.4µM*,nt,nt
Cc1cc(C)nc(NC(=O)/C=C/c2ccc3c(c2)OCO3)c1,?,4.61µM*,3.8%,?,?,?
CCOCCn1ccc2c(OCC(=O)Nc3ccc(OC)cc3OC)cccc2c1=O,i,-7.0%,-22.9%,?,-3.1%,i
Cc1cc2cc(CCNC(=O)C(=O)c3c[nH]c4ccccc34)c(=O)[nH]c2cc1C,i,13µM*,14.6µM*,18.4µM*,?,?
Cc1ccccc1NC(=O)c1nc(S(=O)(=O)Cc2ccccc2F)ncc1Cl,?,nt,1.26µM*,5.01µM*,nt,i
O=C(Nc1cc(F)ccc1F)N1CCC(CN2CCCC2)CC1,nt,nt,-4.5%,-11.2%,nt,nt
O=C(NCc1ccc(Cl)cc1)c1cnc2sc(N3CCCCCC3)nn2c1=O,nt,nt,14.6%,-0.8%,nt,nt
CC(C)(C)c1ccc(/C=C/C(=O)Nc2nncs2)cc1,i,7.4%,?,?,-2.8%,i
Cc1ccc(C(C)C)c(OCCCn2c(=O)oc3ccccc32)c1,i,nt,?,?,nt,i
CCOc1cc(C(=O)NCC(c2ccc(N(C)C)cc2)N2CCOCC2)cc(OCC)c1OCC (stereo unspecified),i,nt,20.6µM*,18.4µM*,nt,i
Cc1cc(C)c(S(=O)(=O)N2CCN(C(=O)c3cc4ccccc4oc3=O)CC2)c(C)c1,i,-1.4%,20.6µM*,?,-3.2%[9.24 µM],i
CCCCOC(=O)C1=C(C)Nc2ncnn2C1c1ccc(OCC)c(OC)c1 (stereo unspecified),i,6.8%,-22.4%,-20.5%,7.3%,4.61µM*
Cc1cc(C)cc(OCC(=O)OC/C(O)=C(\C#N)c2nc3ccccc3[nH]2)c1,?,-21.8%,?,20.6µM*,-11.7%,i

# Assay outcomes: PubChem, National Center for Advancing Translational Sciences (NCATS)
